# Records with an inconclusive call do not appear. A number with no mark means an inactive call. Activity calls are given as the source filed them. The call rests on the fitted dose curve; in most records, active means well fitted inhibition curve with a large enough effect; inconclusive means small, poorly fitted or top-dose-only effect; inactive means flat fitted curve, though single readings scatter.
# Test: qHTS to identify inhibitors of the type 1 interferon - major histocompatibility complex class I in skeletal muscle: primary screen against the NCATS Pharmaceutical Collection (AID 1347407);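 further: luminescence of HiBiT knocked into endogenous HLA-B as interferon-induced MHC class I level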
# Conditions: human skeletal muscle cells, IFN-b-induced MHC-I HiBiT luminescence, 24 h; series mostly up to 45.9 µM; activity change, negative = inhibition: at the top concentration
# In short: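 Cells were seeded with 4 ng/ml IFN-beta, incubated 1 h, then dosed with compounds over eight 1:5 steps up to 46 uM final. After 24 h at 37 C, HiBiT lytic reagent was added and luminescence read after 10 min lysis in the dark.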
# On the % scale 0 is the no-effect control and ±100 the full control effect; potency means the concentration at half of the fitted maximal effect.
SMILES,"activity change, negative = inhibition",Potency
Cc1ncc2n1-c1ccc(Cl)cc1C(c1ccccc1F)=NC2,-21.4%,
CNC(=O)NC(O)C(Cl)(Cl)Cl (stereo unspecified),0.557%,
CC(C(O)c1ccccc1)N(C)C/C=C/c1ccccc1 (stereo unspecified),-25.2%,
COP(=O)(OC)OC=C(Cl)Cl,-0.912%,
CCC(=O)OC1(c2ccccc2)CCN(C)CC1,-27.4% [at 92.2 µM],
CCCOC(=O)Cc1ccc(OCC(=O)N(CC)CC)c(OC)c1,-20.7%,
CCN1CCCC1CNC(=O)C(O)(c1ccccc1)c1ccccc1 (stereo unspecified),3.46%,
CC(Cc1ccccc1)NCc1ccccc1Cl (stereo unspecified),-5.99%,
COc1cc(C[C@@H](C)N)c(OC)cc1Br,-12.7% [at 92.2 µM],
C[N+]1(C)[C@@H]2CC[C@H]1CC(OC(=O)C(CO)c1ccccc1)C2 (stereo partly specified),-1.1%,
O=C(CCCN1CCC(n2c(=O)[nH]c3ccccc32)CC1)c1ccc(F)cc1,-3.07%,
CN1CCc2cc(Cl)c(O)cc2[C@H]2c3ccccc3CC[C@@H]21,-3.53%,
CCN(CC)Cc1nccn1-c1ccc([N+](=O)[O-])cc1C(=O)c1ccccc1Cl,2.49%,
c1cc2c(c(N3CCNCC3)c1)OCCO2,1.83%,
CC(C)=C[C@@H]1[C@@H](C(=O)OCc2coc(Cc3ccccc3)c2)C1(C)C,-20.7%,
COCC(=O)N(c1c(C)cccc1C)C(C)C(=O)OC (stereo unspecified),1.33%,
C1CN2CCC1CC2,-0.701%,
CCS(=O)(=O)C(C)(C)S(=O)(=O)CC,-0.401%,

SMILES,"activity change, negative = inhibition",Potency
CN1C[C@@H](NS(=O)(=O)N(C)C)C[C@@H]2c3cccc4c3c(cn4C)C[C@H]21,-5.16%,
CC[C@H]1C[C@@H]2C[C@H]3c4[nH]c5ccc(OC)cc5c4CCN(C2)[C@@H]13,-11% [at 92.2 µM],
ClCCCN1CCN(c2cccc(Cl)c2)CC1,0.567%,
Cc1ccc([N+](=O)[O-])[c]2c1[O][Hg]2,,11.8 µM (active)
CC(CC(C#N)(c1ccccc1)c1ccccc1)N(C)C (stereo unspecified),-8.45% [at 92.2 µM],
O=c1n(Cl)c(=O)n(Cl)c(=O)n1Cl,1.75%,
COc1cc(CC#N)cc(OC)c1OC,0.974%,
CCCC[N+]1(C)[C@@H]2CC(OC(=O)[C@H](CO)c3ccccc3)C[C@H]1[C@@H]1O[C@@H]12 (stereo partly specified),-14.6%,
O=C(N[C@@H]1N=C(c2ccccc2F)c2cccc3c2N(CC3)C1=O)c1cc2ccccc2[nH]1,-27.8%,
CCC1(CC)C(=O)NC(=O)NC1=O,-0.186%,
Cc1c(Cl)c(=O)oc2cc(OP(=O)(OCCCl)OCCCl)ccc12,-8.48%,
C[C@]12CC[C@H]3[C@@H](CCC4=CC(=O)CC[C@@]43C)[C@@H]1CC[C@@H]2C(=O)O,5.16%,
COP(=S)(OC)Oc1ccc(Sc2ccc(OP(=S)(OC)OC)cc2)cc1,-21.8%,
O=c1[nH]c2cc(Cl)ccc2n1C1CCNCC1,7.71%,
C[C@H](CN1CCOCC1)C(C(=O)N1CCCC1)(c1ccccc1)c1ccccc1,-33.8% [at 154 µM],
Nc1ccc(Cl)cc1C(=O)c1ccccc1F,1.81%,
CCc1cc(OC)c(C[C@H](C)N)cc1OC,-18.4% [at 92.2 µM],
Nc1ccc(N)cc1,-9.63%,
